Screening data from PubChem BioAssay.
In the library only some 9.2% were active in any assay of this set; here they are far more common.
HTT cytoprotect: qHTS Multiplex Assay to Identify Dual Action Probes in a Cell Model of Huntington: Cytoprotection (ATP) | PC12 HTT-Q103 induced, cytoprotection, ATP luminescence, 40 h | Potency, µM (highest dose often 56.4 µM), without a hit: cytoprotection (ATP increase), hits mostly activators | hit rate 0.14% among 230,000 | AID 1471, 2008; active means well fitted curve in the direction sought with a large enough effect; inconclusive means small, poorly fitted or top-dose-only effect, or another doubt; inactive means no such curve, though single readings can be large; an effect the other way counts as inactive or inconclusive; further: % of control where 0% means no effect; nearly all actives have a fitted effect of over 45% in size
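ATP quantification (ATPlite) reports survival of PC12 cells in which tebufenozide, 100 nM final, switches on Htt exon 1 with 103 glutamines linked to GFP; compounds are titrated.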
LMNA splice mod: qHTS Assay for Modulators of Lamin A Splicing; hit rate 0.01% among 200,000; Potency, µM (series often up to 46.1 µM), for the others: at the top dose ratio change, negative = inhibition, most hits filed as inhibitors; HeLa LMNA splicing GFP/RFP minigene ratio, 48 h; active means well fitted inhibition curve with a large enough effect in the signal ratio, with a control signal flat, not every such curve was filed as active; inconclusive means small, poorly fitted or top-dose-only effect, or effect the other way, or a change in a side signal; the % refers to the signal ratio; further: on the % scale 0 is the no-effect control and ±100 the full control effect
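S3 HeLa stable clones carrying a lamin A-EGFP splicing minigene plus DsRed2 were seeded at 600 cells/well in Opti-MEM with 2% FBS, pin-dosed and incubated 48 h at 37°C. Acumen cytometry (488 nm) gave the GFP/RFP total-intensity ratio.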
ALDH1A1 inh: qHTS Assay for Inhibitors of Aldehyde Dehydrogenase 1 (ALDH1A1) | Purified ALDH1A1, NADH fluorescence, propionaldehyde substrate | hit rate 7.3% among 220,000 | Potency, µM (top dose mostly 75.3 µM), for inactives: top-dose activity, negative = inhibition, usual class: inhibitors | AID 1030, 2008 | Aldehyde dehydrogenase 1A1 (Homo sapiens), P00352;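 further: plate controls were no enzyme wells and a reference inhibitor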
KDM4E inh: qHTS Assay for Inhibitors of Human Jumonji Domain Containing 2E (JMJD2E). Lysine-specific demethylase 4E (Homo sapiens), B2RXH2. JMJD2E catalytic domain, FDH-coupled NADH fluorescence (FDH is formaldehyde dehydrogenase). Potency, µM (titrated, usually from 57.1 µM), for the others: at the top dose activity change, negative = inhibition, hits mostly inhibitors. hit rate 1.6% among 230,000. AID 2147, 2009;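 further: 0% = wells with enzyme and -100% = buffer wells without enzyme; nearly all actives have a fitted effect of over 50% in size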
HPGD block: qHTS Assay for Inhibitors of HPGD (15-Hydroxyprostaglandin Dehydrogenase); purified HPGD, NADH fluorescence kinetic, PGE2 substrate; Potency, µM, without a hit: at the top dose activity change, negative = inhibition, actives largely listed as inhibitors; hit rate 4.3% among 150,000; AID 894, 2007; further: on the % scale 0 is the no-effect control and ±100 the full control effect
Target sequence (P15428 whole entry, looked up): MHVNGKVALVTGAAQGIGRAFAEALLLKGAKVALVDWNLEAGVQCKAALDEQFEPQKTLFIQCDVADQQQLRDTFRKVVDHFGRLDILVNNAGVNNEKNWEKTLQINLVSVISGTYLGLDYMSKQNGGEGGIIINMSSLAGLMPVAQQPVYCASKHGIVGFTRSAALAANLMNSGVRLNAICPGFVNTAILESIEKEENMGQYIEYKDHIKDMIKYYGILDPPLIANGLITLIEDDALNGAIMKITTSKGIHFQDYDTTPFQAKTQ
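20 nM HPGD preincubated 15 min at room temperature with compound in 50 mM Tris-HCl pH 8, 0.01% Tween 20. Started with 1 mM NAD+ and 30 uM prostaglandin E2; NADH fluorescence (360/450 nm) read 5 times over 30-s intervals, last minus first.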
HttQ103 aggreg: qHTS Multiplex Assay to Identify Dual Action Probes in a Cell Model of Huntington: Aggregate Formation (GFP) | PC12 HttQ103-GFP aggregates, Acumen cytometry, 40 h | Potency, µM (top dose mostly 46.1 µM), without a hit: at the top dose activity change, negative = inhibition, actives largely listed as inhibitors | hit rate 1.1% among 220,000; active means well fitted curve in the direction sought with a large enough effect; inconclusive means small, poorly fitted or top-dose-only effect, or another doubt; inactive means no such curve, though single readings can be large; an effect the other way counts as inactive or inconclusive; further: on the % scale 0 is the no-effect control and ±100 the full control effect; nearly all actives have a fitted effect of over 60% in size
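Ecdysone-promoter PC12 model expressing HTT exon 1 Q103 fused to GFP, induced by tebufenozide at 100 nM final. Compounds titrated; aggregates sized 1–25 µm scored on a 488 nm laser cytometer.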
Numbers without * were called inactive; [ ] = another dose, or the depositor's remark. Unless noted, the call rests on the fitted dose curve; in most records, active means well fitted inhibition curve with a large enough effect (not every such curve was filed as active); inconclusive means small, poorly fitted or top-dose-only effect, or another doubt; inactive means no such curve, though single readings can be large or run the other way. Potency means the concentration at half of the fitted maximal effect.

Screening O=C(CSc1ccc(F)cc1)Nc1ccccc1Br returned HTT cytoprotect 17%, ALDH1A1 inh 2%, KDM4E inh 6% and HttQ103 aggreg -4%.
Screening COc1ccc(OCC(=O)N/N=C(\C)CC(=O)Nc2ccc(OC)cc2[N+](=O)[O-])cc1 returned HTT cytoprotect -10%, LMNA splice mod inconclusive, ALDH1A1 inh 20µM*, KDM4E inh 30% and HttQ103 aggreg -25%.
Screening CC(C)(CN)SCc1ccccc1 returned HTT cytoprotect -1%[10 µM], ALDH1A1 inh 11%[13.5 µM] and HPGD block -8%.
Cc1ccc(C(=O)CSc2nnc(CNc3ccc(C)cc3C)n2Cc2ccco2)cc1 was read as HTT cytoprotect -24%, LMNA splice mod -8%, ALDH1A1 inh 22µM*, KDM4E inh -3%, HPGD block -16% and HttQ103 aggreg 8%.
`COc1ccc(CN2CCN(C(=O)C3CCC(CNS(=O)(=O)c4ccccc4)CC3)CC2)c(OC)c1OC` (stereo not drawn) gave ALDH1A1 inh 14µM*, KDM4E inh -1% and HttQ103 aggreg -27%.
`Cc1cccc(NC(=S)NNC(=O)c2ccccc2Br)c1` gave LMNA splice mod 3%, ALDH1A1 inh inconclusive, KDM4E inh 8%, HPGD block -15% and HttQ103 aggreg -5%.
For Cc1nnc(Sc2cc(C(=O)NCc3ccco3)c3ccccc3n2)s1 the results were HTT cytoprotect 11%, LMNA splice mod inconclusive, ALDH1A1 inh inconclusive, KDM4E inh -12%, HPGD block 2.2µM* and HttQ103 aggreg inconclusive.
Screening Cc1cc(C)cc(Oc2nc(-c3ccccc3)cc(C)c2S(C)(=O)=O)c1 returned HTT cytoprotect -4%, LMNA splice mod inconclusive, ALDH1A1 inh 14µM*, KDM4E inh -25%, HPGD block inconclusive and HttQ103 aggreg -14%.
Screening CCN(CC)C(=O)CSc1nnc2nnc3cc(OC)ccc3n12 returned HTT cytoprotect 10%[10 µM], KDM4E inh -3% and HttQ103 aggreg -1%[9.22 µM].
`CC(C)NC(C(=O)Nc1cc(Cl)cc(Cl)c1)c1ccccc1` (stereo not drawn) gave HTT cytoprotect 5%, LMNA splice mod -5%, ALDH1A1 inh 11µM*, KDM4E inh 5%, HPGD block -17% and HttQ103 aggreg 2%.
`S=c1[nH]nc(COc2ccccc2)n1/N=C/C=C/c1ccccc1` gave HTT cytoprotect 3%[10 µM], LMNA splice mod -12%, ALDH1A1 inh -14%, KDM4E inh 0%, HPGD block 5µM* and HttQ103 aggreg 0%.
For CCN(CC)c1ccc(N=Cc2ccc(N(CC)CC)cc2O)cc1 the results were HTT cytoprotect -23%, LMNA splice mod inconclusive, ALDH1A1 inh 1.8µM*, KDM4E inh inconclusive, HPGD block -7% and HttQ103 aggreg -5%.
Screening O=[N+]([O-])c1cc(CN2CCCC2)ccc1Sc1ccc(Cl)cc1 returned HTT cytoprotect -18%, LMNA splice mod -12%[46 µM], ALDH1A1 inh 1%, KDM4E inh -4% and HttQ103 aggreg -8%[9.22 µM].
For CCCCCN(CCCCC)C(=O)[C@H](CCC(=O)O)NC(=O)c1ccc(Cl)c(Cl)c1 the results were HTT cytoprotect -2%[40.3 µM], LMNA splice mod inconclusive, ALDH1A1 inh 1%[20.9 µM], KDM4E inh 1%[25.5 µM] and HPGD block 5%.
O=c1c2ccccc2nc(N/N=C/c2ccc(O)cc2)n1O was read as HTT cytoprotect -10%[10 µM], LMNA splice mod -8%, ALDH1A1 inh 10µM*, KDM4E inh inconclusive, HPGD block 13µM* and HttQ103 aggreg 9%.
